Records with an inconclusive call do not appear. A number with no mark means an inactive call. Active and inactive are the calls of the source. Calls follow the shape of the dose curve; as a rule, active = well fitted inhibition curve with a large enough effect; inconclusive = small, poorly fitted or top-dose-only effect; inactive = no such curve, though single readings can be large or run the other way.
Test: Confirmatory qHTS for Identification of Small Molecule Inhibitors of Huntingtin Promoter Activity; also: nearly all actives have a fitted effect of over 65% in size
Conditions: HEK293 HTT promoter firefly luciferase reporter, 24 h; series mostly up to 57.5 µM; activity change, negative = inhibition: at the top concentration
Source text: Assay Provider: Russell L. Margolis M.D.
Department Neurology, Johns Hopkins University School of Medicine, Baltimore, MD
Huntington's Disease (HD) is a neurodegenerative disorder caused by a CAG repeat expansion in exon 1 of huntingtin (HTT). While there are currently no disease-modifying treatments for HD, recent efforts have focused on development of nucleotide-based therapeutics to lower HTT expression. As an alternative to siRNA or oligonucleotide methods, we hypothesized that suppression of HTT expression might be accomplished by small molecules that either (1) directly decrease HTT expression by suppressing HTT promoter activity or (2) indirectly decrease HTT expression by increasing the promoter activity of HTT-AS, the gene antisense to HTT that appears to inhibit expression of HTT.
We developed and employed a high throughput screen for modifiers of HTT and HTT-AS promoter activity using luminescent reporter HEK293 cells; of the 52,041 compounds tested, we identified 898 replicable hits. We used a rigorous stepwise approach to assess compound toxicity and the capacity of the compounds to specifically lower huntingtin protein in 5 different cell lines, including HEK293 cells, HD lymphoblastoid cells, mouse primary neurons, HD iPSCs differentiated into cortical-like neurons, and HD hESCs. We found no compounds which were able to lower huntingtin without lowering cell viability in all assays, though the potential efficacy of a few compounds at non-toxic doses could not be excluded.
SEQUENCE No. (1, 2, 3, etc.); […] (e.g., Cells, Incubation, Reagent, etc.); VALUE and DESCRIPTION.
1; Reagent; 4 uL; 2,500 Hek293 luciferase reporter cells per wells
3; Compound; 23 nL; Control inhibitor / compound library
5; Reagent; 2.5 uL; Firefly Luc reagent; Dual-Glo Luciferase Reporter Assay System (Promega)
6; Time; 10 min; room temperature incubation
7; Detection; Luminescence; FLuc
NOTES (numbers refer to sequence above)
1; High-throughput screening, measuring luminescence from a Hek293 luciferase reporter, was performed in 1,536 well white-walled tissue-culture treated plates. 2,500 cells were plated in 4 uL of Opti-MEM per well using a Multidrop Combi Reagent Dispenser (ThermoFisher).
2; Assay plates were cultured for 24 hours.
3; Control inhibitor (PTC124; final concentration of 50 uM) and compound library (at final concentrations of 460 nM - 57.5 uM) were added to the assay plate using the Kalypsis Pintool Robotic System equipped with 1536 pinheads.
4; Cells were then incubated for 24 hours at 37C prior to luminescence measurements.
5; In all cases, luminescence was measured using the Dual-Glo Luciferase Reporter Assay System (Promega) following the manufacturer's instructions.
6; Room temperature incubation.
7; Luminescence signal was obtained using the PerkinElmer ViewLux plate reader. Results were normalized to vehicle control (0% activity) and zero RLU (-100% activity).
Potency is read from the fitted curve at half-maximal effect.

| Structure (SMILES) | activity change, negative = inhibition [%] | Potency |
| --- | --- | --- |
| CC(C)c1ccc(C2=CC(c3cccc(Cl)c3)n3c(nc4ccccc43)N2)cc1 (stereo not given) | -47.6 | – |
| Cc1cccc(N2CCN(C(=O)c3ccc(NC(=O)c4nsc5ccccc45)cc3)CC2C)c1 (stereo not given) | -63.2 | – |
| CC(=O)c1ccc(NS(=O)(=O)c2ccc3[nH]c(=O)[nH]c3c2)cc1 | 56.3 | – |
| CCc1ccc2c(c1)-c1ccccc1S(=O)(=O)N2CC(=O)N1CCC(C)CC1 | 39.3 | – |
| O=C(NCc1ccccc1)c1cc2ccc3cccnc3c2[nH]1 | 51.7 | – |
| Cc1ccc(C(=O)Nc2ccc(F)cc2)cc1S(=O)(=O)N1CCCCCC1 | -22.1 | – |
| CC(C)(C)C(=O)NCCc1nc2ccccc2n1CCCCOc1ccc(Cl)cc1 | – | 26.9 µM (active) |
| COc1ccc(S(=O)(=O)Nc2cc3c(cc2NCc2ccccc2)n(C)c(=O)n3C)cc1OC | 53.8 | – |
| CCOc1ccc(C(=O)NCc2ccc3c(c2)CCN3C(=O)c2ccccc2)cc1 | -16.2 | – |
| O=C(CSc1ccc(-c2ccccn2)nn1)Nc1ccc(F)c(F)c1 | -17.4 | – |
| C=Cc1ccc(Cn2c(C(=O)O)c(CNCc3ccccc3)c3ccc(C)cc32)cc1 | – | 21.3 µM (active) |
| Cc1oc(-c2cccc(Cl)c2)nc1CN1CCC(C(=O)NCCCN2CCN(c3ccc(F)cc3)CC2)CC1 | – | 13.5 µM (active) |
| COc1ccccc1N1CCN(S(=O)(=O)c2ccc(F)c(C(=O)Nc3ccc(Cl)cc3C(F)(F)F)c2)CC1 | -15.9 | – |
| Cc1cccc(C2C=C(c3ccc(F)cc3)Nc3nc4ccccc4n32)c1 (stereo not given) | 21.9 | – |
| CN(C)Cc1c(C(=O)NCCOc2ccc(C(=O)NO)cc2)oc2ccccc12 | 455 | – |
| C[n+]1cc2c3c(ccc2c2ccc4cc5c(cc4c21)OCO5)OCO3 | – | 5.86 µM (active) |
| CN(C)c1ccc(Nc2nc(N)n(C(=O)c3c(F)cccc3F)n2)cc1 | 107 | – |
| CCCCc1nc2cc(C=CC(=O)NO)ccc2n1CCN(CC)CC | 486 | – |
| CCS(=O)(=O)N1CC(CC#N)(n2cc(-c3ncnc4[nH]ccc34)cn2)C1 | 76.1 | – |
| Cc1ccc(C)c(N2CCN(C(=O)C3CCN(c4nc(-c5ccc(C(C)C)cc5)no4)CC3)CC2)c1 | – | 0.239 µM (active) |

| Structure (SMILES) | activity change, negative = inhibition [%] | Potency |
| --- | --- | --- |
| Cc1ccc(S(=O)(=O)n2nc(-c3ccco3)nc2NCc2ccccc2Cl)cc1 | 22.1 | – |
| COc1ccc(S(=O)(=O)c2cc3cc(C(C)(C)C)cc(O)c3oc2=O)cc1 | -18.7 | – |
| O=C(NCc1cccc(Cl)c1)C1CCCN(c2nn3cc(-c4ccc(F)cc4)nc3s2)C1 (stereo not given) | – | 12 µM (active) |
| Cc1ccc(CNC(=O)c2c(Nc3c(C)cccc3C)sc(C(=O)c3ccccc3)c2N)cc1 | – | 9.53 µM (active) |
| CC1CCN(C(=O)CN2c3ccc(Br)cc3-c3ccccc3S2(=O)=O)CC1 | 26 | – |
| O=C(Nc1nc2cccc(-c3ccc(CN4CCS(=O)(=O)CC4)cc3)n2n1)C1CC1 | 8.38 | – |
| O=C(Nc1ccc(Cl)c(Cl)c1)N(Cc1c[nH]c2ccccc12)C1CCCCC1 | 32.3 | – |
| O=C(Nc1ccccc1)c1ccc(Cl)c(S(=O)(=O)Nc2ccccc2)c1 | 4.59 | – |
| COCCn1c2c([n+](Cc3cnccn3)c1C)C(=O)c1ccccc1C2=O | – | 0.0953 µM (active) |
| CCOc1ccc(C(=O)Nc2ccc(S(=O)(=O)N3CCCCC3c3cccnc3)cc2)cc1 (stereo not given) | – | 21.3 µM (active) |
| CCc1ccc(-n2c(SCC(=O)NC(C)CC)nc3n[nH]c(C)c3c2=N)cc1 (stereo not given) | -17.2 | – |
| CC(=O)c1cccc(NS(=O)(=O)c2cccc(S(=O)(=O)c3ccc(Br)cc3)c2)c1 | – | 26.9 µM (active) |
| O=C(NCc1cccnc1)C(=O)NCC(c1cccnc1)N1CCN(c2ccccc2F)CC1 (stereo not given) | -17.6 | – |
| CCc1ccc(NC(=O)Nc2cn(C)c(=O)c3ccccc23)cc1 | -22.2 | – |
| Cc1ccc(CN(C(=O)c2ccc(OCC(C)C)cc2)c2ccccn2)o1 | 57.7 | – |
| Cc1ccccc1NC(=O)c1c(NC(=O)C(F)(F)F)sc2c1CCCCC2 | – | 0.849 µM (active) |
| COc1ccc(NC(=O)Cn2c(SCc3ccc(F)cc3)nc3cccnc32)cc1OC | -9.83 | – |
| CCCCN1CC(c2nc3ccccc3n2CCCCOc2ccc(C)c(C)c2)CC1=O (stereo not given) | – | 19 µM (active) |
| O=C(CN(c1cccc(C(F)(F)F)c1)S(=O)(=O)c1ccccc1)Nc1cccc(Cl)c1 | – | 26.9 µM (active) |
| COc1ccc(-c2nc(N3CCOCC3)c3sc(CN(C)c4ncc(C(=O)NO)cn4)cc3n2)cn1 | 1.4 | – |
